Laboratory results taken from PMC12820563, “FoxP3 forms a head-to-head dimer in vivo and stabilizes its multimerization on adjacent microsatellites”.
Over roughly 16,000 sequences, “rpm ratio (pull-down/input)” has its median near 0.5; the highest 2% begin near 5.5. The sample holds the highest values, similar sequences and a random draw of the others, so the mix is not that of the screen.

Each sequence was assayed against T1, MBP-FoxP3dN (Mus musculus, UniProt Q99JB6 188-423) (assay: PD-seq (MBP pull-down with sequencing); 20 mM Tris-HCl pH 7.5, 100 mM NaCl, 1.5 mM MgCl2, 0.4 uM protein, 0.1 uM dsDNA library, 30 min, room temperature, amylose pull-down; high values mean tight binding). Settings: protein: recombinant; tags: His6-MBP; chain copies: 2; dsDNA, one strand shown.
T1 sequence: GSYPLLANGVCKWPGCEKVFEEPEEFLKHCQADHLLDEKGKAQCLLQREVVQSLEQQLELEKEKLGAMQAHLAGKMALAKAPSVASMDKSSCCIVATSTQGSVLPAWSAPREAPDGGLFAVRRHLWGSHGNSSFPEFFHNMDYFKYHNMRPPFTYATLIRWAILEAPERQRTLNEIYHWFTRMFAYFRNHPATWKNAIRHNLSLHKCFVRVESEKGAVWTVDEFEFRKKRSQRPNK
How it was run: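 The N-terminus-lacking fragment of mouse FoxP3 or FoxP1 carried a His6-MBP tag and was expressed in E. coli. At 0.4 µM it was incubated with 0.1 µM Klenow-filled degenerate double-stranded DNA library for 30 min at room temperature in Tris pH 7.5 buffer with NaCl and MgCl2, and complexes were caught on amylose resin, washed three times, released with proteinase K, PCR-barcoded and Illumina-sequenced. Binding is reads-per-million enrichment of pull-down over input with replicates pooled.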
“GATGATTGTTCTCCCAGCTGATGAATTTAAACATTCGAGTAAACAAATTTTCCTAATCTTTCTGTTCAAGCGCCATCTAC” was tested, and the binding signal was 0.704 RPM ratio (pull-down/input).
For “GATGATTGTTCTCCCAGCTGATGAATTGCAGACCTCGAGTAAACAAATTTTCCTAATCTTTCTGTTCAAGCGCCATCTAC”, the binding signal was 0.496 RPM ratio (pull-down/input).
For “GATGATTGTTCTCCCAGCTGATGAATTCTTTGATTCGAGTAAACAAATTTTCCTAATCTTTCTGTTCAAGCGCCATCTAC”, the binding signal was 0.276 RPM ratio (pull-down/input).
“GATGATTGTTCTCCCAGCTGATGAATTGAGCGCCTCGAGTAAACAAATTTTCCTAATCTTTCTGTTCAAGCGCCATCTAC” was tested, and the binding signal was 1.18 RPM ratio (pull-down/input).
With “GATGATTGTTCTCCCAGCTGATGAATTCAGTAACTCGAGTAAACAAATTTTCCTAATCTTTCTGTTCAAGCGCCATCTAC” the binding signal was 1.34 RPM ratio (pull-down/input).
For “GATGATTGTTCTCCCAGCTGATGAATTTGGTGTATCGAGTAAACAAATTTTCCTAATCTTTCTGTTCAAGCGCCATCTAC”, the binding signal was 3.25 RPM ratio (pull-down/input).
With “GATGATTGTTCTCCCAGCTGATGAATTCAAGTTTTCGAGTAAACAAATTTTCCTAATCTTTCTGTTCAAGCGCCATCTAC” the binding signal was 0.454 RPM ratio (pull-down/input).
“GATGATTGTTCTCCCAGCTGATGAATTCCCATTGTCGAGTAAACAAATTTTCCTAATCTTTCTGTTCAAGCGCCATCTAC” was tested, and the binding signal was 0.454 RPM ratio (pull-down/input).
With “GATGATTGTTCTCCCAGCTGATGAATTTTGTGCATCGAGTAAACAAATTTTCCTAATCTTTCTGTTCAAGCGCCATCTAC” the binding signal was 2.27 RPM ratio (pull-down/input).
“GATGATTGTTCTCCCAGCTGATGAATTCTTTTATTCGAGTAAACAAATTTTCCTAATCTTTCTGTTCAAGCGCCATCTAC” was tested, and the binding signal was 0.35 RPM ratio (pull-down/input).
In the case of “GATGATTGTTCTCCCAGCTGATGAATTAGTCCGTTCGAGTAAACAAATTTTCCTAATCTTTCTGTTCAAGCGCCATCTAC”, the binding signal is reported as 0.434 RPM ratio (pull-down/input).
With “GATGATTGTTCTCCCAGCTGATGAATTCTTGCTGTCGAGTAAACAAATTTTCCTAATCTTTCTGTTCAAGCGCCATCTAC” the binding signal was 0.508 RPM ratio (pull-down/input).
In the case of “GATGATTGTTCTCCCAGCTGATGAATTGGGTGGATCGAGTAAACAAATTTTCCTAATCTTTCTGTTCAAGCGCCATCTAC”, the binding signal is reported as 0.423 RPM ratio (pull-down/input).
For “GATGATTGTTCTCCCAGCTGATGAATTGCATCTCTCGAGTAAACAAATTTTCCTAATCTTTCTGTTCAAGCGCCATCTAC”, the binding signal was 4.07 RPM ratio (pull-down/input).
In the case of “GATGATTGTTCTCCCAGCTGATGAATTTATTTACTCGAGTAAACAAATTTTCCTAATCTTTCTGTTCAAGCGCCATCTAC”, the binding signal is reported as 6.74 RPM ratio (pull-down/input).
“GATGATTGTTCTCCCAGCTGATGAATTTTGCCATTCGAGTAAACAAATTTTCCTAATCTTTCTGTTCAAGCGCCATCTAC” was tested, and the binding signal was 5.66 RPM ratio (pull-down/input).
In the case of “GATGATTGTTCTCCCAGCTGATGAATTACTTAACTCGAGTAAACAAATTTTCCTAATCTTTCTGTTCAAGCGCCATCTAC”, the binding signal is reported as 0.277 RPM ratio (pull-down/input).
In the case of “GATGATTGTTCTCCCAGCTGATGAATTCGTGCCATCGAGTAAACAAATTTTCCTAATCTTTCTGTTCAAGCGCCATCTAC”, the binding signal is reported as 2.18 RPM ratio (pull-down/input).
In the case of “GATGATTGTTCTCCCAGCTGATGAATTGTCCTCCTCGAGTAAACAAATTTTCCTAATCTTTCTGTTCAAGCGCCATCTAC”, the binding signal is reported as 0.37 RPM ratio (pull-down/input).
“GATGATTGTTCTCCCAGCTGATGAATTCGCAGCTTCGAGTAAACAAATTTTCCTAATCTTTCTGTTCAAGCGCCATCTAC” was tested, and the binding signal was 0.653 RPM ratio (pull-down/input).
“GATGATTGTTCTCCCAGCTGATGAATTTCTTTATTCGAGTAAACAAATTTTCCTAATCTTTCTGTTCAAGCGCCATCTAC” was tested, and the binding signal was 1.53 RPM ratio (pull-down/input).
“GATGATTGTTCTCCCAGCTGATGAATTGCTTAAATCGAGTAAACAAATTTTCCTAATCTTTCTGTTCAAGCGCCATCTAC” was tested, and the binding signal was 0.457 RPM ratio (pull-down/input).
For “GATGATTGTTCTCCCAGCTGATGAATTTTCGCATTCGAGTAAACAAATTTTCCTAATCTTTCTGTTCAAGCGCCATCTAC”, the binding signal was 6.27 RPM ratio (pull-down/input).
In the case of “GATGATTGTTCTCCCAGCTGATGAATTATGTATATCGAGTAAACAAATTTTCCTAATCTTTCTGTTCAAGCGCCATCTAC”, the binding signal is reported as 5.96 RPM ratio (pull-down/input).
For “GATGATTGTTCTCCCAGCTGATGAATTTTGTCCGTCGAGTAAACAAATTTTCCTAATCTTTCTGTTCAAGCGCCATCTAC”, the binding signal was 0.813 RPM ratio (pull-down/input).
In the case of “GATGATTGTTCTCCCAGCTGATGAATTGCTTTTCTCGAGTAAACAAATTTTCCTAATCTTTCTGTTCAAGCGCCATCTAC”, the binding signal is reported as 1.42 RPM ratio (pull-down/input).
With “GATGATTGTTCTCCCAGCTGATGAATTGTATTTATCGAGTAAACAAATTTTCCTAATCTTTCTGTTCAAGCGCCATCTAC” the binding signal was 6.83 RPM ratio (pull-down/input).
“GATGATTGTTCTCCCAGCTGATGAATTTGCTGTCTCGAGTAAACAAATTTTCCTAATCTTTCTGTTCAAGCGCCATCTAC” was tested, and the binding signal was 6.16 RPM ratio (pull-down/input).
With “GATGATTGTTCTCCCAGCTGATGAATTGTGTCCTTCGAGTAAACAAATTTTCCTAATCTTTCTGTTCAAGCGCCATCTAC” the binding signal was 1.89 RPM ratio (pull-down/input).
In the case of “GATGATTGTTCTCCCAGCTGATGAATTGCAACAATCGAGTAAACAAATTTTCCTAATCTTTCTGTTCAAGCGCCATCTAC”, the binding signal is reported as 7.74 RPM ratio (pull-down/input).
“GATGATTGTTCTCCCAGCTGATGAATTTGTTTTATCGAGTAAACAAATTTTCCTAATCTTTCTGTTCAAGCGCCATCTAC” was tested, and the binding signal was 6.46 RPM ratio (pull-down/input).
In the case of “GATGATTGTTCTCCCAGCTGATGAATTTCCACGTTCGAGTAAACAAATTTTCCTAATCTTTCTGTTCAAGCGCCATCTAC”, the binding signal is reported as 0.311 RPM ratio (pull-down/input).
In the case of “GATGATTGTTCTCCCAGCTGATGAATTAGTTCTTTCGAGTAAACAAATTTTCCTAATCTTTCTGTTCAAGCGCCATCTAC”, the binding signal is reported as 0.409 RPM ratio (pull-down/input).
“GATGATTGTTCTCCCAGCTGATGAATTCCGACGATCGAGTAAACAAATTTTCCTAATCTTTCTGTTCAAGCGCCATCTAC” was tested, and the binding signal was 0.285 RPM ratio (pull-down/input).
For “GATGATTGTTCTCCCAGCTGATGAATTAACATAATCGAGTAAACAAATTTTCCTAATCTTTCTGTTCAAGCGCCATCTAC”, the binding signal was 0.409 RPM ratio (pull-down/input).
With “GATGATTGTTCTCCCAGCTGATGAATTTTGCTTATCGAGTAAACAAATTTTCCTAATCTTTCTGTTCAAGCGCCATCTAC” the binding signal was 6.46 RPM ratio (pull-down/input).
For “GATGATTGTTCTCCCAGCTGATGAATTCTTTCCCTCGAGTAAACAAATTTTCCTAATCTTTCTGTTCAAGCGCCATCTAC”, the binding signal was 0.206 RPM ratio (pull-down/input).
For “GATGATTGTTCTCCCAGCTGATGAATTGTTACGATCGAGTAAACAAATTTTCCTAATCTTTCTGTTCAAGCGCCATCTAC”, the binding signal was 0.792 RPM ratio (pull-down/input).
“GATGATTGTTCTCCCAGCTGATGAATTAGTGTTGTCGAGTAAACAAATTTTCCTAATCTTTCTGTTCAAGCGCCATCTAC” was tested, and the binding signal was 3.93 RPM ratio (pull-down/input).
With “GATGATTGTTCTCCCAGCTGATGAATTAAGGGCCTCGAGTAAACAAATTTTCCTAATCTTTCTGTTCAAGCGCCATCTAC” the binding signal was 0.451 RPM ratio (pull-down/input).
With “GATGATTGTTCTCCCAGCTGATGAATTTCTGTGATCGAGTAAACAAATTTTCCTAATCTTTCTGTTCAAGCGCCATCTAC” the binding signal was 0.408 RPM ratio (pull-down/input).
For “GATGATTGTTCTCCCAGCTGATGAATTCTTTACTTCGAGTAAACAAATTTTCCTAATCTTTCTGTTCAAGCGCCATCTAC”, the binding signal was 0.373 RPM ratio (pull-down/input).
For “GATGATTGTTCTCCCAGCTGATGAATTCGTCGGGTCGAGTAAACAAATTTTCCTAATCTTTCTGTTCAAGCGCCATCTAC”, the binding signal was 0.574 RPM ratio (pull-down/input).
For “GATGATTGTTCTCCCAGCTGATGAATTCTATAGTTCGAGTAAACAAATTTTCCTAATCTTTCTGTTCAAGCGCCATCTAC”, the binding signal was 0.74 RPM ratio (pull-down/input).
